Measured values taken from PubChem BioAssay AID686979 (National Center for Advancing Translational Sciences (NCATS), 2013).
In all, about 420,000 compounds went through this assay and about 50,000 (12%) were called active. Roughly 26% stayed inconclusive and do not appear here. This is one part of a sample in which actives are shown more often than they occur. A number with no mark means an inactive call. Calls come from the whole dose curve; as a rule, active = well fitted inhibition curve with a large enough effect; inconclusive = small, poorly fitted or top-dose-only effect; inactive = flat fitted curve, though single readings scatter.

test: qHTS for Inhibitors of human tyrosyl-DNA phosphodiesterase 1 (TDP1): qHTS in cells in presence of CPT; details: chicken DT40 Tdp1-/-;hTDP1 cells + 20 nM CPT, ATP luminescence, 48 h; series mostly up to 46.2 µM; activity change, negative = growth inhibition: at the top concentration; note: nearly all actives have a fitted effect of over 55% in size
Procedure, shortened: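 Chicken DT40 Tdp1-/- cells stably complemented with human TDP1 were seeded at 400 cells/well in medium containing 20 nM camptothecin, exposed to pin-transferred compounds, and grown at 37 °C for at least 48 hr. Viability was read as ATP luminescence.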
% is set by controls: 0 for no effect and ±100 for the full control effect; potency is the fitted concentration of half-maximal effect.

| Compound | activity change, negative = growth inhibition [%] | Potency |
| --- | --- | --- |
| COc1ccc(OCCCON2C(=O)c3ccccc3C2=O)cc1 | 4.54 |  |
| O=C(NCc1ccccc1)C1CNCC(C(=O)NCc2ccccc2)C1 (centres undefined) | -5.56 |  |
| Cc1ccc(CNC(=O)CC(NC(=O)c2ccccc2)c2ccccc2)cc1 (centres undefined) | -3.51 |  |
| Cc1cc(C)cc(NC(=O)C2CCCN(S(=O)(=O)c3ccc4[nH]c(=O)ccc4c3)C2)c1 (centres undefined) | -16.4 |  |
| Clc1ccc2nc(-c3ccccc3)nc(C(Cl)Cl)c2c1 |  | 0.164 µM (active) |
| O=C(Nc1ccc(C(=O)OCc2cc(=O)n3nc(C4CC4)sc3n2)cc1)c1ccc(F)cc1 | -12.1 |  |
| CCCNC(=O)CCn1cc(-c2ccc(OC)cc2)nc1CCN | -18.8 |  |
| O=c1c(-c2cccs2)nc2cnc(Oc3ccccc3)nc2n1-c1ccccc1 | 22.1 |  |
| O=C(COC(=O)c1ccccn1)NNC(=O)c1ccc([N+](=O)[O-])cc1 | 6.48 |  |
| CC1CN(Cc2ccco2)C(=S)N(c2ccccc2)C1=O (centres undefined) | 0.62 |  |
| Cc1ccc2c(N)c(C(=O)c3ccccc3)sc2n1 | -24.8 |  |
| CC1=C(C)CC(C(=O)NNC(=O)c2csc3c2CCC(C(C)(C)C)C3)C(C(=O)O)C1 (centres undefined) | 3.49 |  |
| CCOC(=O)c1ccc(NC(=O)CSc2nnc(COc3ccccc3OC)n2C)cc1 | -10.6 |  |
| Cn1nnnc1SCC(=O)Nc1cccc(S(=O)(=O)N2CCCCC2)c1 | 0.445 |  |
| NNC(=O)c1ccc(COCC(F)(F)C(F)F)cc1 | -3.54 |  |
| CC(C)(C)OC(=O)CNC(=O)c1[nH]cnc1C(=O)N[C@@H](CCCCN)C(=O)OC(C)(C)C | -1.96 |  |
| COc1ccc(C23NCCN2C(=O)c2ccccc23)cc1 (centres undefined) | 21.2 |  |
| Cc1ccc(S(=O)(=O)N2CCN(C(=O)Cc3sc(C)nc3-c3ccc(F)cc3)CC2)c(C)c1 |  | 18.4 µM (active) |
| COc1cccc2c(N/N=C/c3ccco3)cc(C)nc12 | -2.9 |  |
| CCN(CC(=O)Nc1cc(Cl)ccc1C)C(=O)CN1C(=O)NC2(CCCC2)C1=O | 6.84 |  |
| Cc1ccc(/C=N/NC(=O)CSc2nc3ccccc3o2)cc1 |  | 18.4 µM (active) |
| O=C(Nc1ccc2c(c1)nc1n2CCCCC1)c1cc(S(=O)(=O)N2CCOCC2)ccc1Cl |  | 11.6 µM (active) |
| CC(=O)c1ccc(S(=O)(=O)NCc2nnnn2-c2ccccc2)cc1 | -17.2 |  |
| CCN1CCN(c2cc(C)c3cc(NC(=O)c4cc(Cl)ccc4OC)ccc3n2)CC1 |  | 4.61 µM (active) |
| COc1cccc(C(=O)n2ccc(-c3cccs3)n2)c1 | 5.04 |  |

| Compound | activity change, negative = growth inhibition [%] | Potency |
| --- | --- | --- |
| Cc1noc(C)c1NC(=O)Nc1cccc2c1O[C@H](CN(C)C(=O)Nc1ccccc1)[C@@H](C)CN([C@H](C)CO)C2=O | -1.98 |  |
| CN1CCN(c2ccc(S(=O)(=O)N3CCOCC3)cc2NC(=O)CCc2ccccc2)CC1 | 0.451 |  |
| O=C(CCCn1c(SCC(=O)c2ccccc2)nc2ccccc2c1=O)NCC1CCCO1 (centres undefined) |  | 16.4 µM (active) |
| CCOC(=O)C1(CCOc2ccccc2)CCN(C(=O)c2cncs2)CC1 | -28.5 |  |
| N#CCCN(C(=O)COC(=O)c1ccc(S(=O)(=O)N2CCCCCC2)cc1)c1ccccc1 | -22.3 |  |
| COc1ccc(Cl)cc1NC(=O)CN1CCN(C(=O)N2CCOCC2)CC1 | 0.0115 |  |
| Cc1c(NC(=O)COC(=O)/C=C/c2cccc(F)c2)c(=O)n(-c2ccccc2)n1C | -21.7 |  |
| CCN(CC)CCn1c(/N=C/c2cc(Br)ccc2O)nc2ccccc21 | -26.1 |  |
| CCCCCCC(=O)Nc1nc(C)c(-c2csc(Nc3cccc(OC)c3)n2)s1 |  | 20.6 µM (active) |
| CC(C)CCNC(=O)Cn1c(=O)oc2cc(S(=O)(=O)N3CC(C)CC(C)C3)ccc21 (centres undefined) |  | 23.1 µM (active) |
| CCOC(=O)c1oc2c(CN3CCN(C)CC3)c(O)ccc2c(=O)c1-c1ccc(Br)cc1 | -8.28 |  |
| COc1ccc(/C=C/C(=O)NC(=S)N2CCCC(C(N)=O)C2)cc1 (centres undefined) | 15 |  |
| CCOC(=O)C1(C)CCCN(C(=O)c2ccc(N(C)C)cc2)C1 (centres undefined) | -27.8 |  |
| CCOc1ccc(N/C=C/C(=O)c2cc(OC)c(OC)c(OC)c2)cc1 |  | 14.6 µM (active) |
| CCCNC(=O)c1cnc(-c2ccccc2)nc1-c1ccccc1 | -2.24 |  |
| Cc1ccc(Cl)c(OCC(=O)N2CCc3ccccc3C2)c1 | 4.91 |  |
| COc1ccc(-c2cc(C(F)(F)F)nc(NCc3cccnc3)n2)cc1 | -5.03 |  |
| COc1ccc(-c2noc(CSc3ccc(C)cc3)n2)cc1 | -20.1 |  |
| CCOc1ccc(C(=O)c2cn(Cc3ccccc3OC)c3ccc(F)cc3c2=O)cc1 |  | 16.4 µM (active) |
| CCOC(=O)NC(=O)CSc1nnc(SCCC(=O)O)s1 | 3.61 |  |
| O=C(c1ccc2c(c1)OCO2)N1CCOCC1 | -11.9 |  |
| COc1ccc2c(c1)SC(C)CC2=O (centres undefined) | -1.56 |  |
| CC1(C)Cc2ccccc2-c2[nH]c(=S)[nH]c(=O)c21 | 9.69 |  |
| CCCC(=O)C1CCN(Cc2ccccc2)CC1 | 24.3 |  |
| COC(=O)[C@@H]1C[C@@]2(O)[C@@H](O)[C@@H](O)[C@@H](O)C[C@H]2N1Cc1ccc(C)s1 | -25 |  |

| Compound | activity change, negative = growth inhibition [%] | Potency |
| --- | --- | --- |
| COC(=O)C1(CCSC)NC(c2ccc(OC)cc2OC)C2C(=O)N(c3cccc(C(C)=O)c3)C(=O)C21 (centres undefined) | -0.339 |  |
| COc1ccc(N2CCN(CCCNC(=O)C3CCN(S(=O)(=O)N4CCOCC4)CC3)CC2)cc1 | -5.76 |  |
| Cc1cc(-c2csc(N)n2)c(C)n1Cc1ccccc1 | -21.8 |  |
| CCC(=O)Nc1ccc(C)cc1-c1nc2ccccc2n(Cc2ccccc2)c1=O | -11.9 |  |
| CC1CCN(C(=O)COC(=O)c2cc(S(=O)(=O)N3CCOCC3)ccc2Cl)CC1 | 15.1 |  |
| COc1ccc(Cl)cc1C=CC=Nc1ccc(S(N)(=O)=O)cc1 |  | 18.4 µM (active) |
| Cc1ccc(CNC(=O)CSC2=Nc3ccccc3C3=NC(C)C(=O)N23)cc1 (centres undefined) | -26.7 |  |
| Cc1nc(CN(C)C(=O)CC2C(=O)NCCN2Cc2ccc(F)cc2)cs1 (centres undefined) | 1.54 |  |
| O=C1c2ccccc2S(=O)(=O)N1Cc1c(F)cccc1Cl | -12.9 |  |
| Cc1nc2ccc(C(=O)N/N=C/c3ccc(O)cc3)cc2[nH]1 | 4.58 |  |
| CC1CCN(CCC(=O)Nc2ccccc2)CC1 | -1.21 |  |
| CCCCc1nn2c(=O)cc(COC(=O)c3cccc(NC(=O)COc4ccccc4)c3)nc2s1 | -7.98 |  |
| O=C(CSc1nnc(CNC(=O)c2ccc(F)cc2)o1)Nc1ccc2c(c1)OCO2 | -15.9 |  |
| O=C1c2ccccc2C(c2nc3ccccc3[nH]2)N1c1ccccc1 (centres undefined) | 24.2 |  |
| Cc1ccc(Nc2cc(=O)n(C3CCCCC3)c(=O)[nH]2)cc1C | -15.9 |  |
| CSc1nc2c(c(=O)[nH]1)C(c1cccc(Cl)c1Cl)CC(=O)N2 (centres undefined) | 5.31 |  |
| CN(CC(=O)Nc1ccccc1Cl)C(=O)c1ccccc1SCC(=O)N1CCCC1 | 1.16 |  |
| CCC(=O)N1CCc2cc(S(=O)(=O)NC(C(=O)NCCc3ccc(C)cc3)C(C)C)ccc21 (centres undefined) | 4.77 |  |
| CC(C)(C)NC(=O)NC(=O)COC(=O)CCC1CCCCC1 | -24.2 |  |
| COc1ccc(OC)c(NC(=O)CSc2nc(-c3ccccc3)cc(=O)[nH]2)c1 | -8.5 |  |
| CCN(Cc1ccccc1)C(=O)c1cn(-c2cccc(OC)c2)c(=O)c2ccccc12 |  | 18.4 µM (active) |
| COc1ccc(/C(N)=N/OC(=O)Cc2ccccc2)cc1 | 13.2 |  |
| CCCOC(=O)c1[nH]c2c(c1C)C(=O)CC(c1cc(OC)c(OC)c(OC)c1)C2 (centres undefined) |  | 9.2 µM (active) |
| O=C(CN1CCN(C(=O)c2ccco2)CC1)Nc1ccc(Cl)c(C(F)(F)F)c1 |  | 23.1 µM (active) |
| N#CC1=C(N)Oc2cc(N)ccc2C1c1ccccc1 (centres undefined) |  | 23.1 µM (active) |

| Compound | activity change, negative = growth inhibition [%] | Potency |
| --- | --- | --- |
| O=C(CCc1ccccc1)NCc1ccc2c(c1)CCN2C(=O)c1ccccc1 |  | 10.3 µM (active) |
| CCOC(=O)C1CCN(c2c(Nc3cc(C)cc(C)c3)c(=O)c2=O)CC1 |  | 14.6 µM (active) |
| O=C(CNS(=O)(=O)c1ccc2ccccc2c1)Nc1ccc(F)c(F)c1F | 3.97 |  |
| COc1ccccc1N1CCN(Cc2cc(OC)c3c(c2)OCO3)CC1 | -23.6 |  |
| Cc1cnc(C(=O)Oc2cccc(Cl)c2Cl)cn1 | 3.5 |  |
| NC(=O)C1CC(=O)N(c2ccc(OCC(=O)NCc3ccccc3)cc2)C1 (centres undefined) | 2.53 |  |
| Nc1nc(COC(=O)CCC(=O)c2ccc(Cl)cc2)nc(Nc2ccccc2)n1 | -24.3 |  |
| O=C(NCCS(=O)(=O)N1CCN(c2ccccc2)CC1)c1cc(=O)c2ccccc2o1 | -29.6 |  |
| CCOC(=O)c1cnc(COc2ccccc2Cl)[nH]c1=O | -1.8 |  |
| CC1CC(C)CN(C(=O)C2CC(=O)N(c3ccc(F)cc3)C2)C1 (centres undefined) | -20.7 |  |
| CCOc1ccc(CN2CCN(Cc3c[nH]c4ccccc34)CC2)cc1 |  | 3.66 µM (active) |
| COCCn1c(C)cc(C(=O)CN2c3cccc4cccc(c34)S2(=O)=O)c1C | 9.37 |  |
| CC(NC(=O)c1ccccc1C(=O)O)c1ccc(-n2ccnc2)cc1 (centres undefined) | 7.73 |  |
| O=C(CN1CCOc2ccccc21)N1CCC(Cc2ccccc2)CC1 |  | 13 µM (active) |
| CCCCN(C(=O)/C=C/c1ccco1)c1c(N)n(CC(C)C)c(=O)[nH]c1=O | 6.51 |  |
| O=C(NCc1ccco1)/C(=C/c1ccco1)NC(=O)c1ccccc1 | -17 |  |
| O=S(=O)(Nc1ccccn1)c1cccc(S(=O)(=O)c2ccc(Cl)cc2)c1 | 2.88 |  |
| CC1CCN(Cc2nc(-c3ccc(Cl)cc3)no2)CC1 | -26.8 |  |
| CCOC(=O)C1CCN(Cc2c(C(=O)N3CCOCC3)nc3c(C)cccn23)CC1 | 2.99 |  |
| CS(=O)(=O)N(CC(=O)Nc1ccc(F)cc1)C1CCCCC1 | 1.39 |  |
| COc1ccc(C(CNC(=O)c2ccc(S(=O)(=O)Nc3ccccc3F)cc2)N(C)C)cc1 (centres undefined) | -13.4 |  |
| O=C(CCn1c(SCC(=O)c2ccccc2)nc2ccccc2c1=O)NCc1ccc(F)cc1 | -4.07 |  |
| O=C(Nc1cccc(C(=O)NC2CC2)c1)c1ccc(F)c(S(=O)(=O)N2CCOCC2)c1 | -23.2 |  |
| CC(C)n1c(O)c(N=Nc2ccccn2)c2ccccc21 | -9.09 |  |
